Source: PubChem (National Center for Advancing Translational Sciences (NCATS))
JMJD2A Tudor: qHTS Assay for Inhibitors of JMJD2A-Tudor Domain | Lysine-specific demethylase 4A (Homo sapiens), O75164 | AlphaScreen JMJD2A-Tudor / H3K4me3 peptide binding | Potency, µM (series often up to 114 µM), without a hit: at the highest dose activity change, negative = inhibition, actives largely listed as inhibitors | actives 4.4% (n = 390,000) | AID 504339, 2011; note: % is set by controls: 0 for no effect and ±100 for the full control effect; nearly all actives have a fitted effect of over 50% in size
BAZ2B block: qHTS Assay for Inhibitors of BAZ2B | Bromodomain adjacent to zinc finger domain protein 2B (Homo sapiens), Q9UIF8 | AlphaScreen BAZ2B-H3K14Ac peptide displacement | Potency, µM (doses to about 114 µM), without a hit: at the highest dose activity change, negative = inhibition, hits mostly inhibitors | actives 4.4% (n = 360,000) | AID 504333, 2011; note: % is set by controls: 0 for no effect and ±100 for the full control effect; nearly all actives have a fitted effect of over 60% in size
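BAZ2B (50 nM) with biotin-H3(5-23)K14Ac peptide (50 nM) in PBS pH 7.4, 0.01% Tween-20, preformed 30 min, then compound 30 min at room temperature; top concentration 110uM. AlphaScreen streptavidin donor/nickel chelate acceptor beads (10 ug/mL final), 20 min dark, signal read.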
G9a inh: qHTS Assay for Inhibitors of Histone Lysine Methyltransferase G9a. Histone-lysine N-methyltransferase EHMT2 (Homo sapiens), Q96KQ7. G9a H3K9 monomethylation, AlphaScreen, 2 h. Potency, µM (top dose mostly 102 µM), without a hit: at the top dose activity, negative = inhibition, hits mostly inhibitors. actives 8.8% (n = 350,000). AID 504332, 2011; note: % is set by controls: 0 for no effect and ±100 for the full control effect; nearly all actives have a fitted effect of over 75% in size
Target sequence (Q96KQ7 913-1193 limits assumed): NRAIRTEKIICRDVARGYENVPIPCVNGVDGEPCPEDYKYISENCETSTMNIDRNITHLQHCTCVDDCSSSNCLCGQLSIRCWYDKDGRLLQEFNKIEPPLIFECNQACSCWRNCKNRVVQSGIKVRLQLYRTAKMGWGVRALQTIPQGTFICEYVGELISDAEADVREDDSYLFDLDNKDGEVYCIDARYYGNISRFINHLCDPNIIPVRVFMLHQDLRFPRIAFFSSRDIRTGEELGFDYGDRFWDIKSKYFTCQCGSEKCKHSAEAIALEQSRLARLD
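Compounds were preincubated with 20 nM G9a for 15 min, after which biotinylated H3K9 peptide (500 nM) and SAM (20 uM) started a 2 h room-temperature reaction. Monomethylated product was quantified by antibody-based AlphaScreen chemiluminescence.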
GLS inh: qHTS for Inhibitors of Glutaminase (GLS). AID 624170, 2012. GLS enzymatic activity, qHTS titration. Glutaminase kidney isoform, mitochondrial (Homo sapiens), O94925. Potency, µM (top dose mostly 45.5 µM), without a hit: at the highest dose activity change, negative = inhibition, usual class: inhibitors. actives 0.21% (n = 410,000); note: % is set by controls: 0 for no effect and ±100 for the full control effect
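Coupled fluorescence readout: glutamate oxidase/HRP/Amplex Red detect glutamate formed by hKGA from L-glutamine (1 mM solution added). Buffer 45 mM KH2PO4 pH 8.2, 0.02% Tween-20; reads at t0 and 30 min RT.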
HP1b binding inh: HTS for Inhibitors of HP1-beta Chromodomain Interactions with Methylated Histone Tails | AlphaScreen HP1-beta / biotin-H3K9me3 peptide binding | Potency, µM (series often up to 114 µM), for the others: at the top dose activity change, negative = inhibition, usual class: inhibitors | actives 0.56% (n = 390,000) | AID 540317, 2011; note: nearly all actives have a fitted effect of over 70% in size
Target sequence (P83916 whole entry, looked up): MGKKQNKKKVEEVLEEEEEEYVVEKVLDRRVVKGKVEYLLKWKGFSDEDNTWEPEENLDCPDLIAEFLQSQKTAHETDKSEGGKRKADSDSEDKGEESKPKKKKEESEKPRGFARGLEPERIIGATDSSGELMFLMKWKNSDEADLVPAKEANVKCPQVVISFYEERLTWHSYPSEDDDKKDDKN
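AlphaScreen: HP1-beta (50 nM) preformed 30 min with biotin-H3(1-18)K9me3 peptide (50 nM) in PBS pH 7.4, 0.01% Tween-20. Compound added for 30 min at RT, then streptavidin donor/nickel chelate acceptor beads (10 ug/mL) for 30 min.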
An asterisk follows results filed as active; ? = inconclusive; nt = not tested or not shown; [ ] = dose if it differs, or a comment. Shown are actives, neighbours in structure and some others; about 10% of the full set was active somewhere. Calls come from the whole dose curve; as a rule, active = well fitted curve in the direction sought with a large enough effect; inconclusive = small, poorly fitted or top-dose-only effect, or another doubt; inactive = no such curve, though single readings can be large; an effect the other way counts as inactive or inconclusive. Potency is the fitted concentration of half-maximal effect.

SMILES | JMJD2A Tudor | BAZ2B block | G9a inh | GLS inh | HP1b binding inh
CCCNc1nc2c(c(=O)[nH]c(=O)n2C)n1CCc1ccccc1 | -12% | 11% | -2% | 9% | 50%
Cc1ccc(Sc2c(C)nn(-c3ccccc3)c2OC(=O)CC(C)C)cc1 | 16% | 7% | 8.9µM* | 4% | 77%
O=C(O)CCSCC(=O)c1ccc2c(c1)OCCO2 | ? | 3% | 32µM* | 11% | 73%
COCCc1nn2c(=O)cc(COC(=O)c3ccc4c(c3)OCO4)nc2s1 | -24% | -28% | 12%[59 µM] | 6% | 14%
S=C(CN1CCCC1=S)N1CCOCC1 | -1% | nt | nt | -2% | 29%
COCCNC(=O)C(c1ccc(C)o1)N(CC1CCCO1)C(=O)Cn1nnc2ccccc21 (stereo not drawn) | -22% | -9% | 50µM* | 4% | 67%
COc1ccc(C=CC(=O)c2ccc([N+](=O)[O-])cc2)cc1 | -17% | nt | nt | -11% | -12%
Cc1ccc(C)n1-n1c(C)nc2sc(-c3ccccc3)cc2c1=O | ? | ? | 14µM* | -13% | -22%
N[C@H](Cc1ccc(O)cc1)C(=O)O | nt | nt | 30%[59 µM] | nt | nt
C[C@](Cc1ccc(O)c(O)c1)(NN)C(=O)O | nt | nt | 2.2µM* | nt | nt
COc1ccccc1-c1sc2ccccc2c1-c1ccc(OCCN2CCOCC2)cc1 | 50µM* | nt | nt | 0% | -18%
BrC(=C\c1ccccc1)/C=N/Nc1ccc2nncn2n1 | ? | 45µM* | nt | -3% | -28%
CC1CCc2sc(C(=O)Nc3ccc(N4CCOCC4)cc3)cc2C1 (stereo not drawn) | ? | ? | 32µM* | 10% | ?
Cc1cccc(N2CCN(C(=O)C3CCN(S(=O)(=O)c4cccs4)CC3)CC2)c1C | 0% | -1% | 6%[59 µM] | -4% | 18%
Cc1cc(C)nc(SCc2nc3nc(C)cc(C)n3c2Br)n1 | -9% | -19% | 50µM* | 0% | 24%
CCOc1ccc2nc(NC(=O)CN3CCN(CC)CC3)sc2c1 | -8% | -5% | 45µM* | 7% | 16%
Cc1nc(N)sc1-c1csc(Nc2cccc(C(=O)O)c2)n1 | ? | 50µM* | 45µM* | -14% | -1%
O=C1C=CC(=O)C(C2=C3C(=O)N(CCc4ccccc4)CC(=O)N3CCC2)=C1 | 3.2µM* | 50µM* | 1.3µM* | ? | 6.3µM*
O=C(Nc1cccc(Cl)c1)c1cc2c(=O)[nH]c3ccccc3c2s1 | -32% | nt | 1%[59 µM] | -3% | 4%
COc1ccc(N2CCN(C(=O)c3ccc(COc4ccc([N+](=O)[O-])cc4)o3)CC2)cc1 | ? | ? | 22µM* | 24% | ?
CN1CCN(CC#CCC(O)(c2ccccc2)C2CCCC2)CC1 (stereo not drawn) | -25% | ? | 8.9µM* | 11% | 7%
COc1cccc(NC(=S)Nc2ccc(F)cc2)c1 | -16% | -9% | 13% | -2% | 40%
COc1ccc(CNC(=O)CSc2nnc(C)c3c(C)n(-c4ccccc4)nc23)c(OC)c1 | -11% | -20% | -29%[59 µM] | 2% | -8%
COc1ccccc1-c1noc(CCCC(=O)Nc2cc(C)ccc2C)n1 | 12% | -27% | -4%[59 µM] | -4% | 47%
COc1ccc(N2CCN(c3ccc4nnc(CCC(=O)Nc5ccc(C)cc5)n4n3)CC2)cc1 | ? | 45µM* | nt | 25% | ?
SMILES | JMJD2A Tudor | BAZ2B block | G9a inh | GLS inh | HP1b binding inh
N#Cc1c(-c2ccccc2)cc(-c2ccccc2)nc1SCC(O)CS(=O)(=O)Cc1ccc(Cl)cc1 (stereo not drawn) | ? | -14% | 1.8µM* | 1% | ?
S=C(NCCCc1cnc[nH]1)NCCCN(Cc1ccc(Cl)c(Cl)c1)c1ccccn1 | 45µM* | nt | nt | nt | nt
NC(=O)c1ccc(NC(=O)c2cncn2-c2ccccc2)cc1 | ? | 3% | -28% | ? | -4%
O=C(CC1N=C2c3ccccc3N=C(SCC(=O)Nc3cccc(Cl)c3)N2C1=O)NCc1cccs1 (stereo not drawn) | -20% | 1% | 30%[59 µM] | -8% | 58%
Cc1ccc(NC(=O)CNC(=O)OCc2ccccc2)cc1C | 56µM* | -4% | 9% | -1% | -3%
CCc1ccccc1-n1c(-c2ccncc2)n[nH]c1=S | 10µM* | 0% | 5.6µM* | -2% | 28%
Cc1ccc(S(=O)(=O)NCc2ccncc2)cc1 | -2% | 10% | 18% | 7% | 14%
CCCC(=O)Oc1c(Sc2ccc(Cl)cc2)c(C)nn1-c1ccccc1 | -35% | 3% | 4µM* | 1% | 13%
Cc1sc2ncnc(Nc3ccc(N4CCOCC4)cc3)c2c1-c1ccccc1 | 35µM* | ? | 28µM* | 8% | -18%
Clc1ccc2[nH]cc(-c3nnnn3-c3ccccc3)c2c1 | -8%[57.1 µM] | -1% | 49% | -7% | 15%
COc1cccc(CC(=O)NCc2ccc3c(c2)CCN3C(C)=O)c1 | -6% | -12% | 2%[59 µM] | -2% | 31%
Cc1cc(/C=C2\Cc3ccccc3C2=O)c(C)n1-c1ccccc1 | 16% | 10% | 11%[59 µM] | 12% | 40%
COc1cccc(C(=O)NCC2CCN(c3ccc(S(=O)(=O)N4CCOCC4)cc3)CC2)c1 | 1% | 8% | 10% | -8% | 9%
O=C(OCC(=O)N1CCN(C(=O)c2ccco2)CC1)c1ccccc1NCCO | 32µM* | ? | 4%[0.501 µM] | 38% | -2%
O=[N+]([O-])c1ccc(O)c(C=NN2CCCCC2)c1 | nt | nt | nt | 21% | nt
Oc1ccccc1-c1nnc(COc2ccccc2)o1 | -10% | 19% | -1% | 16% | 59%
O=C(COc1ccccc1F)N1CCN(S(=O)(=O)/C=C/c2ccccc2)CC1 | -12% | 6% | 45µM* | 3% | 28%
Cc1cc(NC(=O)CSc2nnc(-c3ccncc3)n2N)ccc1Br | 79µM* | 11% | 35µM* | 11% | 15%
